High-throughput results deposited in PubChem BioAssay by National Center for Advancing Translational Sciences (NCATS).
KB-3-1 cytotox – kills parental KB-3-1 adenocarcinoma cells. KB-3-1 viability, CellTiter-Glo ATP luminescence, 72 h. Potency, µM (titrated, usually from 46.1 µM), actives largely listed as cytotoxic. hit rate 1.4% among 400,000. AID 1347075; note: % is set by controls: 0 for no effect and ±100 for the full control effect; nearly all actives have a fitted effect of over 60% in size
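Screening of KB-3-1 cells (DMEM, 10% FBS, phenol-red free) ran from lowest to highest compound concentration; after 72 h at 37 °C viability was read luminescently and curves fitted.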
MCF10A rereplic – inducers of DNA re-replication in MCF 10A breast cells. MCF 10A DNA re-replication, Hoechst nuclear intensity, 48 h. Potency, µM (highest dose often 46.1 µM), for inactives: at the highest dose activity, positive = re-replication, hits mostly activators. hit rate 2.9% among 350,000. AID 624296; note: % of control where 0% means no effect; nearly all actives have a fitted effect of over 50% in size
HT1080 IDH1KD tx – toxicity to HT-1080 IDH1 knockdown cells (counter line); HT-1080 IDH1 knockdown viability, ATP luminescence, 48 h; Potency, µM (top dose mostly 46.1 µM), inactives show at the top dose activity, negative = toxicity, hits mostly cytotoxic; hit rate 2% among 360,000;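 note: 0% = DMSO wells and -100% = cell-free medium wells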
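% activity derives from luminescence (CellTiter-Glo), normalised to DMSO and no-cell wells. HT-1080-IDH1KD cells, 750/well, had 48 h compound exposure at 37 °C.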
KB-V1 MDR tox – kills drug-selected multidrug resistant KB-V1 cells | hit rate 3.4% among 400,000 | Potency, µM (doses to about 46.1 µM), hits mostly cytotoxic | AID 1347076 | KB-V1 MDR cells viability, CellTiter-Glo, 72 h; note: % is set by controls: 0 for no effect and ±100 for the full control effect; nearly all actives have a fitted effect of over 60% in size
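qHTS viability screen in drug-selected KB-V1 MDR cells: 72 h compound treatment at 37 degrees C, ATP luminescence end point.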
HT1080NT lethal – kills 2HG-producing HT-1080-NT fibrosarcoma cells | HT-1080-NT fibrosarcoma viability, CellTiter-Glo ATP luminescence, 48 h | hit rate 1.6% among 360,000 | Potency, µM (top dose mostly 46.1 µM), for inactives: at the top dose activity, negative = less viability, actives largely listed as cytotoxic;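 note: NT is the 2HG producing partner of a matched IDH1 knockdown line; 0% = DMSO-treated cells and -100% = media-only wells without cells; nearly all actives have a fitted effect of over 55% in size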
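Viability of the 2HG-overproducing fibrosarcoma line after 48 hours of compound exposure at 37 degrees C was determined by luminescence with CellTiter-Glo, and concentration-effect curves were then fitted and categorized.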
SW480 rerep – DNA re-replication induction in SW480 cells; AID 624297; SW480 DNA re-replication, Hoechst DNA content imaging, 48 h; Potency, µM (titrated, usually from 46.1 µM), for the others: top-dose re-replication activation, most hits filed as activators; hit rate 1.8% among 340,000; note: % of control where 0% means no effect; nearly all actives have a fitted effect of over 55% in size
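Quantitative HTS format with DMSO vehicle controls; 48 hr drug incubation at 37 C, then 40 min Hoechst staining and scanning imager measurement at 405 nm excitation.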
The depositor's hits bear a star; i = inactive; ? = inconclusive; / = not tested or not shown; ! = not confirmed by another sample; [ ] = another dose, or the depositor's remark. Hits are enriched below; roughly 7.9% of the tested compounds scored in any of these assays. Calls come from the whole dose curve; as a rule, active = well fitted curve in the direction sought with a large enough effect; inconclusive = small, poorly fitted or top-dose-only effect, or another doubt; inactive = no such curve, though single readings can be large; an effect the other way counts as inactive or inconclusive. Potency is the fitted concentration of half-maximal effect.

SMILES	KB-3-1 cytotox	MCF10A rereplic	HT1080 IDH1KD tx	KB-V1 MDR tox	HT1080NT lethal	SW480 rerep
COc1cc(OC)c(CN2CCc3c([nH]c4ccccc34)C2)cc1Br	?	8.1%	?	i	16.4µM*	-14.2%
Clc1ccc(Nc2ncnc3ccc(Br)cc23)cc1	i	?	?	10.3µM*	?	0.4%
Cc1cccc(-n2c3nc(=O)n(C)c(=O)c-3cc3c(Cl)cccc32)c1C	i	/	/	i	/	/
COc1ccc(-n2c(=O)c3ccc(C(=O)NCc4ccc(C)cc4)cc3n(Cc3ccc(F)cc3Cl)c2=O)cc1	i	/	/	?	/	/
Cc1nc2oc(C(=O)c3ccc(Br)cc3)c(N)c2c2c1COC(C)(C)C2	i	?	8.1%	i	9.4%	?
COc1ccc(-c2coc3cc(OC(C)=O)ccc3c2=S)cc1	i	?	?	i	?	?
Cc1ccsc1/C=N/NC(=O)c1ccncc1	i	-6.7%	8.7%	i	-13.9%	-8.8%
COc1ccccc1CNS(=O)(=O)c1ccc(-n2cnnn2)c(C)c1	i	-0.8%	8.6%	i	4.7%	-10.7%
CCS(=O)(=O)N1Cc2ccccc2CC1C(=O)Nc1nc2ccccc2s1 (stereo not given)	i	16.9%	-3.7%	16.4µM*	-13.4%	1.5%
N#Cc1c(N2CCCC(O)C2)nc(N)c2c(N)nc3c(c12)CC(=O)N3C12CC3CC(CC(C3)C1)C2 (stereo not given)	4.11µM*	?	-14.1%	14.6µM*	-15.8%	4.61µM*
CCc1cc2c(=O)nc3n(c2s1)Cc1ccccc1/C3=C(/O)c1ccccc1Cl	i	6.51µM*	-1.6%	i	0.4%	8.7%
CCOC(=O)C1CCCN(Cc2cc(Br)c(OC)cc2OC)C1 (stereo not given)	i	1.5%	-24.3%	10.3µM*	-2.4%	-1.2%
Cc1ccc(NC(=S)Nc2ccc(C(C)C)cc2)cc1S(=O)(=O)N1CCCCCC1	i	?	20.6µM*	14.6µM*	?	?
COc1cc(Cl)c(C)cc1NC(=O)CCc1c(C)nc2c3cccnc3nn2c1C	i	/	/	i	/	/
N=C1SCC(=O)N1/N=C/c1ccccc1	7.31µM*	23.0%	15.9%	6.51µM*	11.8%	?
CN(Cc1ccccc1)C(=O)c1cccc(NC(=O)Cc2ccc(NC(=O)C3CCN(C(=O)C4CCC4)CC3)cc2)c1	i	4.8%	-2.3%	i	0.1%	-5.6%
COc1ccccc1CNC(=O)COCc1cc(-c2ccc3c(c2)OCO3)on1	i	/	/	?	/	/
O=S(=O)(c1cc(Cl)c(Cl)cc1Cl)N1CCN2CCCC2C1 (stereo not given)	i	-8.6%	-2.6%	i	-13.8%	0.366µM*
CN1CCN(c2cccc(Nc3nn4c(=O)c5ccc(C(F)(F)F)cc5nc4s3)c2)CC1	i	/	/	i	/	/
CCOCCn1ccc2c(OCC(=O)Nc3cc(OC)ccc3OC)cccc2c1=O	i	?	-1.3%	16.4µM*	-3.9%	?
CC(C)(C=O)C1=CC(=O)c2ccccc2C1=O	i	13µM*	13µM*	i	-29.3%	7.31µM*
COc1cccc(NC(=O)C2(C)CCN2Cc2ccc(OC(C)C)cc2)c1 (stereo not given)	i	/	4.6%	?	9.2%	/
Cc1cccc(NC(=O)c2cccc(S(=O)(=O)Nc3c(C)n(C)n(-c4ccccc4)c3=O)c2)c1	i	0.5%	2.7%	14.6µM*	1.1%	-1.9%
COc1cccc(NC(=O)c2cnc(SCC(=O)N3CCOCC3)n(C)c2=O)c1	i	/	/	i	/	/
COc1ccc(CN(C)CC(O)COc2ccc(-c3ccccc3)cc2)cc1OC (stereo not given)	?	?	20.6µM*	i	?	?
Cc1cc(Br)ccc1NC(=O)c1coc(=O)c2ccccc12	i	/	/	i	/	/
